Here are results for 40 compounds from PubChem BioAssay (NCATS).

Results filed as inconclusive are left out. Entries that show only a call come without a potency. Calls of active or inactive are those of the source. The call rests on the fitted dose curve; in most records, active means well fitted cell-killing curve with a large enough effect; inconclusive means small, poorly fitted or top-dose-only effect, or effect the other way; inactive means no such curve, though single readings can be large or run the other way.
Potency means the concentration at half of the fitted maximal effect.

The nature of this test: Quantitative High-Throughput drug screen in 47 multiple myeloma cell lines against the NCATS MIPE library collection: KMS28BM_JCRB cell viability assay (AID 1919874). Further: nearly all actives have a fitted effect of over 35% in size. Conditions: CellTiter-Glo ATP, 48 h; series mostly up to 45.8 µM. An excerpt: PI: Beverly A. Mock Ph.D.
Laboratory of Cancer Biology and Genetics,
Center for Cancer Research, National Cancer Institute,
National Institute of Health, Bethesda, Maryland
Drug resistance and disease progression are common in multiple myeloma (MM) patients, underscoring the need for new therapeutic combinations. […] We hypothesized that effective combinations would reduce MYC expression and enhance p16 activity. […] These preclinical data identify potentially useful drug combinations for evaluation in drug-resistant MM and reveal potential mechanisms of combined drug sensitivity.
Described herein is the primary MIPE qHTS used to cherrypick compounds. Validated compounds were then further tested for potential synergistic activiy.
[1] Peat TJ, Gaikwad SM, Dubois W, Gyabaah-Kessie N, Zhang S, Gorjifard S, Phyo Z, Andres M, Hughitt VK, Simpson RM, Miller MA, Girvin AT, Taylor A, Williams D, D'Antonio N, Zhang Y, Rajagopalan A, Flietner E, Wilson K, Zhang X, Shinn P, Klumpp-Thomas C, McKnight C, Itkin Z, Chen L, Kazandijian D, Zhang J, Michalowski AM, Simmons JK, Keats J, Thomas CJ, Mock BA. Drug combinations identified by high-throughput screening promote cell cycle transition and upregulate Smad pathways in myeloma. Cancer Lett. 2023 Aug 1;568:216284. doi: 10.1016/j.canlet.2023.216284. Epub 2023 Jun 24. PMID: 37356470; PMCID: PMC10408729.
SEQUENCE No. (e.g., 1, 2, 3, etc.); […] (e.g., Cells, Incubation, Reagent, etc.); VALUE and DESCRIPTION.
1; Cells; 5 uL; white, solid bottom 1536-well Greiner assay plate.
2; Compounds; 23 nL; Kalypsis pin tool (Wako USA) equipped with a 1536-well pin head to transfer to the assay plates.
3; Incubation; 48 hours; 37C incubation.
4; Reagent;5uL; CellTiter Glo (Promega).
5; Detector; 425V; Luminescence; Viewlux PerkinElmer.
NOTES (numbers refer to Sequence numbers above)
1. The cell-based screening methods employed in this study were like those previously published. Briefly, the corresponding myeloma cell lines were screened in 1,536-well plates with 500 cells, 5-uL per well for inhibition of cell viability (assessed by measuring ATP levels with CellTiterGlo).
2. NCATS MIPE 4.0 library of approved and investigational drugs were added using the Kalypsis pin tool. Wells treated with DMSO only for 100% viability and media only for 0% viability were used as controls.
3. The assay plates were covered and incubated for 48 hours in a 37C, 5% CO2 incubator with controlled humidity.
4. After 48 hours, CellTilter-GloTM luminescent substrate mix (Promega) reagent was added to the assay plate and plates we incubated for 5 min at room temperature.
5. Signal was measured as median relative luminescence units on a ViewLux (PerkinElmer) multiplate reader.
[1] Heske CM, Davis MI, Baumgart JT, Wilson K, Gormally MV, Chen L, Zhang X, Ceribelli M, Duveau DY, Guha R, Ferrer M, Arnaldez FI, Ji J, Tran HL, Zhang Y, Mendoza A, Helman LJ, Thomas CJ. Matrix Screen Identifies Synergistic Combination of PARP Inhibitors and Nicotinamide Phosphoribosyltransferase (NAMPT) Inhibitors in Ewing Sarcoma. Clin Cancer Res. 2017 Dec 1;23(23):7301-7311. doi: 10.1158/1078-0432.CCR-17-1121. Epub 2017 Sep 12. PMID: 28899971; PMCID: PMC6636827.
On to `NC1(c2ccc(-c3nc4ccn5c(=O)[nH]nc5c4cc3-c3ccccc3)cc2)CCC1`, for which the Potency was 9.35 µM (active).
With `C1CCC(C(CC2CCCCN2)C2CCCCC2)CC1` (stereo not given), the Potency is 9.35 µM (active).
Under `Cn1c(=O)c2c(ncn2CC(O)CO)n(C)c1=O` (stereo not given) stands “inactive”; under `COc1c(N2CCNC(C)C2)c(F)cc2c(=O)c(C(=O)O)cn(C3CC3)c12` (stereo not given), “inactive”.
Under `O=NN(CCCl)C(=O)NC1CCCCC1` stands “inactive”; under `CC1=NN(c2ccccc2)C(=O)C1`, “inactive”; under `CCOCC(O)COc1ccc(NC(=O)CC[S+](C)C)cc1` (stereo not given), “inactive”.
Consider `CC(C)OC(=O)OCOP(=O)(CO[C@H](C)Cn1cnc2c(N)ncnc21)OCOC(=O)OC(C)C`, for which the Potency is 14.8 µM (active).
On to `CC(N)C12CC3CC(CC(C3)C1)C2` (stereo not given), for which the Potency entry is “inactive”.
Under `COc1ncnc(NS(=O)(=O)c2ccc(N)cc2)c1OC` stands “inactive”.
Under `COc1cc(NCc2ccc3nc(N)nc(N)c3c2C)cc(OC)c1OC` stands 20.9 µM (active).
Regarding `CN(C)CCc1c[nH]c2ccc(C[C@H]3COC(=O)N3)cc12`, the Potency entry was “inactive”.
Under `C[C@@H]1C[C@H]2[C@@H]3CCC4=CC(=O)C=C[C@]4(C)[C@@]3(Cl)[C@@H](O)C[C@]2(C)[C@@]1(OC(=O)c1ccco1)C(=O)CCl` stands 29.6 µM (active); under `Cc1cccc(N(C)C(=S)Oc2ccc3ccccc3c2)c1`, “inactive”.
Under `NNC(=O)c1ccncc1` stands “inactive”; under `CC[C@H](C)C(=O)O[C@H]1C[C@@H](C)C=C2C=C[C@H](C)[C@H](CC[C@@H]3C[C@@H](O)CC(=O)O3)[C@H]21`, 23.5 µM (active); under `CC(=O)[C@H]1CC[C@H]2[C@@H]3CCC4=CC(=O)CC[C@]4(C)[C@H]3CC[C@]12C`, 16.6 µM (active).
Under `Cc1oc(=O)oc1CN1CCN(c2cc3c(cc2F)c(=O)c(C(=O)O)c2n3C(C)S2)CC1` (stereo not given) stands “inactive”.
Turning to `CCC(=O)O[C@]1(C(=O)SCF)[C@H](C)C[C@H]2[C@@H]3C[C@H](F)C4=CC(=O)C=C[C@]4(C)[C@@]3(F)[C@@H](O)C[C@@]21C`, the Potency entry is “inactive”.
Under `C[C@@H]1CN(c2c(F)c(N)c3c(=O)c(C(=O)O)cn(C4CC4)c3c2F)C[C@H](C)N1` stands “inactive”.
Under `O=P(O)(O)C(O)(Cc1cccnc1)P(=O)(O)O` stands “inactive”; under `CCN(C)C(=O)Oc1cccc([C@H](C)N(C)C)c1`, “inactive”.
Turning to `CCCCc1oc2ccc(NS(C)(=O)=O)cc2c1C(=O)c1ccc(OCCCN(CCCC)CCCC)cc1`, the Potency was 13.2 µM (active).
Under `Cc1noc(NS(=O)(=O)c2ccc(N)cc2)c1C` stands “inactive”; under `CCCc1cc(C(N)=S)ccn1`, “inactive”; under `CN1CCN(c2c(F)cc3c(=O)c(C(=O)O)cn4c3c2OCN4C)CC1`, “inactive”.
Under `CO[C@@]12[C@H](COC(N)=O)C3=C(C(=O)C(C)=C(N)C3=O)N1C[C@@H]1N[C@@H]12` stands 6.62 µM (active); under `COC(c1ccccc1)(c1ccccc1)[C@H](Oc1nc(C)cc(C)n1)C(=O)O`, “inactive”; under `CCCN[C@H]1CCc2nc(N)sc2C1`, “inactive”.
As for `CCOC(=O)[C@H](CCc1ccccc1)N[C@H]1CS[C@H](c2cccs2)CN(CC(=O)O)C1=O`, the Potency was 0.59 µM (active).
Under `CC(C)Cn1cnc2c(N)nc3ccccc3c21` stands 14.8 µM (active).
Under `CCCCCCNC(=O)n1cc(F)c(=O)[nH]c1=O` stands “inactive”; under `N[C@@H](Cc1ccc(O)c(O)c1)C(=O)O`, “inactive”; under `C[C@]12C=CC(=O)C=C1CC[C@@H]1[C@@H]2C(=O)C[C@@]2(C)[C@H]1CC[C@]2(O)C(=O)CO`, “inactive”.
On to `CCN(CC)CCn1c(=O)c(Cc2ccc(OC)cc2)nc2ccccc21`, for which the Potency entry was “inactive”.
Under `NCCCC(O)(P(=O)(O)O)P(=O)(O)O` stands 14.8 µM (active).
Under `NC(=O)c1ccc2[nH]ccc2c1` stands “inactive”; under `CCn1cc(C(=O)O)c(=O)c2cc(F)c(N3CCNCC3)nc21`, “inactive”; under `CO[C@@H]1[C@@H](OC(N)=O)[C@@H](O)[C@H](Oc2ccc3c(O)c(NC(=O)c4ccc(O)c(CC=C(C)C)c4)c(=O)oc3c2C)OC1(C)C`, 9.35 µM (active).
Turning to `Cc1ncc([N+](=O)[O-])n1CCO`, the Potency entry is “inactive”.
